# Data as given in the supplement of paper PMC8728848.
# This excerpt belongs to a sample that is enriched for the strongest signals.
# B1: GST-Gap1 (Streptococcus parasanguinis), A1C3L5 (protein)
# chain: MFYFVPSWYNGQRQWYYDTPWWFRVKNRMTFDDSVNQVKMFLQGQEEIGLMILNYQPQLRYFLHKQNIFGIYYWSFFDDIQNITRSYTKIIHLKDLNWPEGCEFLYSPFAVVVRLKGEIFAIVNYAEDGNLHSVSFQKNGKVTKDYIFDDRGFLSSILYYDIDERPLYQDYLNINGVWQVREFLKKENDPTPILMINDFSDQTFSKKYYNGWEELIKERLAIFQNNHVENEDVFVLASDTQHNQLVSSIFKEHRKIYSFFGNRFNLENLGQDRISINDATFLVVDTEKNEELLRKTCENLVFKSIPIVRLSPFDSRLRLGHSQTVKEQIIYFHIDNIELDELYSVIAIILELMTLHLDIELRIVTFRQDFQLDLLKTWIIDFIKTNHFEDLLFKQISEGENEIEDEGEIELSRIAMECFTNENQIIKCLDTARLVIDLGIEPDLYTQIASISAGIPQINRVSSDYVIHQKNGLVISDISKLSSAIEFYFDGLFNWNEALIYAVRKMSDYTSGKILKQWKGMLKKK
# Key:
# Assay in all cases: glycan array binding signal (z-score within array); higher = stronger binding
# Settings in all cases: glycan notation: IUPAC condensed, linker removed
# [1] = molecular target: Gal(b1-6)Gal
# Summary of the method: (§1)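 The Consortium for Functional Glycomics database supplied 3228 glycan arrays, of which those lacking an available protein sequence were dropped. The binding signal, a within-array Z-score, was averaged across arrays of the same protein sequence and across linkers. Negative scores can be read as non-binding.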
# [2] = molecular target: Gal3S(b1-4)GlcNAc
# Summary of the method: as §1
# [3] = molecular target: Gal3S(b1-4)[Fuc(a1-3)]Glc
# Summary of the method: as §1
# [4] = molecular target: GalNAc(a1-3)GalNAc
# Summary of the method: as §1
# [5] = molecular target: GalNAc(b1-3)Gal(a1-4)Gal(b1-4)GlcNAc
# Summary of the method: as §1
# [6] = molecular target: GalNAc(b1-4)GlcNAc
# Summary of the method: as §1
# [7] = molecular target: GlcA(b1-3)GlcNAc
# Summary of the method: as §1
# [8] = molecular target: GlcNAc(b1-3)Gal(b1-4)GlcNAc(b1-2)Man(a1-3)[GlcNAc(b1-3)Gal(b1-4)GlcNAc(b1-2)Man(a1-6)]Man(b1-4)GlcNAc(b1-4)GlcNAc
# Summary of the method: as §1
# [9] = molecular target: GlcNAc(b1-3)Gal(b1-4)GlcNAc(b1-3)Gal(b1-4)GlcNAc(b1-3)Gal(b1-4)GlcNAc(b1-2)Man(a1-3)[GlcNAc(b1-3)Gal(b1-4)GlcNAc(b1-3)Gal(b1-4)GlcNAc(b1-3)Gal(b1-4)GlcNAc(b1-2)Man(a1-6)]Man(b1-4)GlcNAc(b1-4)[Fuc(a1-6)]GlcNAc
# Summary of the method: as §1
# [10] = molecular target: GlcNAc(b1-3)Gal(b1-4)GlcNAc(b1-3)Gal(b1-4)GlcNAc(b1-3)Gal(b1-4)GlcNAc(b1-3)Gal(b1-4)GlcNAc(b1-2)Man(a1-3)[GlcNAc(b1-3)Gal(b1-4)GlcNAc(b1-3)Gal(b1-4)GlcNAc(b1-3)Gal(b1-4)GlcNAc(b1-3)Gal(b1-4)GlcNAc(b1-2)Man(a1-6)]Man(b1-4)GlcNAc(b1-4)GlcNAc
# Summary of the method: as §1
# [11] = molecular target: GlcNAc(b1-3)Gal(b1-4)GlcNAc(b1-3)Gal(b1-4)GlcNAc(b1-3)Gal(b1-4)GlcNAc(b1-3)Gal(b1-4)GlcNAc(b1-2)Man(a1-3)[GlcNAc(b1-3)Gal(b1-4)GlcNAc(b1-3)Gal(b1-4)GlcNAc(b1-3)Gal(b1-4)GlcNAc(b1-3)Gal(b1-4)GlcNAc(b1-2)Man(a1-6)]Man(b1-4)GlcNAc(b1-4)[Fuc(a1-6)]GlcNAc
# Summary of the method: as §1
# [12] = molecular target: GlcNAc(b1-3)Gal(b1-4)GlcNAc(b1-3)Gal(b1-4)GlcNAc(b1-3)Gal(b1-4)GlcNAc(b1-3)Gal(b1-4)GlcNAc(b1-2)[GlcNAc(b1-3)Gal(b1-4)GlcNAc(b1-3)Gal(b1-4)GlcNAc(b1-3)Gal(b1-4)GlcNAc(b1-3)Gal(b1-4)GlcNAc(b1-6)]Man(a1-6)[GlcNAc(b1-3)Gal(b1-4)GlcNAc(b1-3)Gal(b1-4)GlcNAc(b1-3)Gal(b1-4)GlcNAc(b1-3)Gal(b1-4)GlcNAc(b1-2)Man(a1-3)]Man(b1-4)GlcNAc(b1-4)[Fuc(a1-6)]GlcNAc
# Summary of the method: as §1
# [13] = molecular target: GlcNAc(b1-3)Man
# Summary of the method: as §1
# [14] = molecular target: MurNAc(b1-4)GlcNAc
# Summary of the method: as §1
# [15] = molecular target: Neu5Ac(a2-3)Gal(b1-3)GalNAc(b1-4)[Neu5Ac(a2-8)Neu5Ac(a2-3)]Gal(b1-4)Glc
# Summary of the method: as §1
# [16] = molecular target: Neu5Ac(a2-3)Gal(b1-4)GlcNAc(b1-2)Man(a1-3)[Neu5Ac(a2-3)Gal(b1-4)GlcNAc(b1-2)Man(a1-6)]Man(b1-4)GlcNAc(b1-4)GlcNAc
# Summary of the method: as §1
# [17] = molecular target: Neu5Ac(a2-3)Gal(b1-4)GlcNAc(b1-3)Gal(b1-4)GlcNAc(b1-2)Man(a1-3)[Neu5Ac(a2-3)Gal(b1-4)GlcNAc(b1-3)Gal(b1-4)GlcNAc(b1-2)Man(a1-6)]Man(b1-4)GlcNAc(b1-4)GlcNAc
# Summary of the method: as §1
# [18] = molecular target: Neu5Ac(a2-3)Gal(b1-4)GlcNAc(b1-3)Gal(b1-4)GlcNAc(b1-3)Gal(b1-4)GlcNAc(b1-2)Man(a1-3)[Neu5Ac(a2-3)Gal(b1-4)GlcNAc(b1-3)Gal(b1-4)GlcNAc(b1-3)Gal(b1-4)GlcNAc(b1-2)Man(a1-6)]GalNAc
# Summary of the method: as §1
# [19] = molecular target: Neu5Ac(a2-3)Gal(b1-4)GlcNAc(b1-3)Gal(b1-4)GlcNAc(b1-6)[Gal(b1-3)]GalNAc
# Summary of the method: as §1
# [20] = molecular target: Neu5Ac(a2-3)Gal(b1-4)[Fuc(a1-3)]GlcNAc(b1-6)[Gal(b1-3)]GalNAc
# Summary of the method: as §1
# [21] = molecular target: Neu5Ac(a2-6)Gal(b1-4)GlcNAc(b1-2)Man(a1-3)[GlcNAc(b1-2)Man(a1-6)]Man(b1-4)GlcNAc(b1-4)GlcNAc
# Summary of the method: as §1
# [22] = molecular target: Neu5Ac(a2-6)Gal(b1-4)GlcNAc(b1-2)Man(a1-3)[Neu5Ac(a2-3)Gal(b1-4)GlcNAc(b1-2)Man(a1-6)]Man(b1-4)GlcNAc(b1-4)GlcNAc
# Summary of the method: as §1
# [23] = molecular target: Neu5Ac(a2-6)Gal(b1-4)GlcNAc(b1-2)[Neu5Ac(a2-6)Gal(b1-4)GlcNAc(b1-4)]Man(a1-3)[GlcNAc(b1-4)][Neu5Ac(a2-6)Gal(b1-4)GlcNAc(b1-2)[Neu5Ac(a2-6)Gal(b1-4)GlcNAc(b1-6)]Man(a1-6)]Man(b1-4)GlcNAc(b1-4)GlcNAc
# Summary of the method: as §1
# [24] = molecular target: Neu5Ac(a2-6)Gal(b1-4)GlcNAc(b1-3)Gal(b1-4)GlcNAc(b1-3)Gal(b1-4)GlcNAc(b1-2)Man(a1-3)[Neu5Ac(a2-6)Gal(b1-4)GlcNAc(b1-3)Gal(b1-4)GlcNAc(b1-3)Gal(b1-4)GlcNAc(b1-2)Man(a1-6)]GalNAc
# Summary of the method: as §1
# [25] = molecular target: Neu5Ac(a2-6)Gal(b1-4)GlcNAc6S
# Summary of the method: as §1
# [26] = molecular target: Neu5Ac(a2-6)GalNAc(b1-4)GlcNAc6S
# Summary of the method: as §1
# [27] = molecular target: Neu5Gc(a2-8)Neu5Ac(a2-3)Gal(b1-4)GlcNAc
# Summary of the method: as §1
binder,measurement,setting,value
B1,glycan array binding signal (z-score),[1],0.538
same,glycan array binding signal (z-score),[2],0.12
same,glycan array binding signal (z-score),[3],-0.553
same,glycan array binding signal (z-score),[4],-0.202
same,glycan array binding signal (z-score),[5],0.159
same,glycan array binding signal (z-score),[6],-0.452
same,glycan array binding signal (z-score),[7],5.69
same,glycan array binding signal (z-score),[8],0.668
same,glycan array binding signal (z-score),[9],2.14
same,glycan array binding signal (z-score),[10],0.361
same,glycan array binding signal (z-score),[11],-0.16
same,glycan array binding signal (z-score),[12],0.811
same,glycan array binding signal (z-score),[13],-0.28
same,glycan array binding signal (z-score),[14],-0.969
same,glycan array binding signal (z-score),[15],0.39
same,glycan array binding signal (z-score),[16],-1.31
same,glycan array binding signal (z-score),[17],2.28
same,glycan array binding signal (z-score),[18],2.15
same,glycan array binding signal (z-score),[19],-0.747
same,glycan array binding signal (z-score),[20],1.35
same,glycan array binding signal (z-score),[21],-0.335
same,glycan array binding signal (z-score),[22],0.84
same,glycan array binding signal (z-score),[23],-0.54
same,glycan array binding signal (z-score),[24],2.53
same,glycan array binding signal (z-score),[25],0.323
same,glycan array binding signal (z-score),[26],-0.037
same,glycan array binding signal (z-score),[27],-0.655
